High-throughput results: PubChem BioAssay, National Center for Advancing Translational Sciences (NCATS)
The list is not random: actives were taken first. Their share in the collection is about 5.9%.
KB-3-1 tox: KB-3-1 parental cell cytotoxicity. KB-3-1 viability, CellTiter-Glo ATP luminescence, 72 h. 400,000 compounds, 1.4% hits. Potency, µM (doses to about 46.1 µM), hits mostly cytotoxic; further: on the % scale 0 is the no-effect control and ±100 the full control effect; nearly all actives have a fitted effect of over 60% in size
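Parental KB-3-1 adenocarcinoma cells in phenol-red-free DMEM with 10% FBS were pin-treated with compounds at several concentrations, incubated 72 h at 37 °C, and viability read by CellTiter-Glo luminescence; concentration-effect curves were fitted after normalization.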
KB-V1 MDR tox: kills drug-selected multidrug resistant KB-V1 cells; KB-V1 MDR cells viability, CellTiter-Glo, 72 h; AID 1347076; Potency, µM (series often up to 46.1 µM), actives largely listed as cytotoxic; 400,000 compounds, 3.4% hits; further: on the % scale 0 is the no-effect control and ±100 the full control effect; nearly all actives have a fitted effect of over 60% in size
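qHTS viability screen in drug-selected KB-V1 MDR cells: 72 h compound treatment at 37 degrees C, ATP luminescence end point.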
HepG2 viability: HepG2 cytotoxicity, counter-screen for TGF-b inhibitors; HepG2 CAGA-GFP viability, ATP luminescence, 18 h; Potency, µM (doses to about 46.1 µM), for the others: top-dose activity change, negative = cytotoxicity, usual class: cytotoxic; 410,000 compounds, 0.76% hits
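CellTiter-Glo luminescence gave cytotoxicity after 18 hours at 37 degrees C. The cells were HepG2 CAGA-GFP in 1% FBS DMEM, stimulated with 500 pg/mL TGF-beta after compound addition. %Activity was normalised to no-cell wells (complete cell-killing) and DMSO (no toxicity), and curves were fitted and classified.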
ATXN viability: reduces viability in counter-screen for ATXN expression inhibitors; S2 cells (HEK-293 line with an ATXN2-luciferase reporter) viability, CellTiter-Fluor protease fluorescence, 24 h; Potency, µM (titrated, usually from 56.7 µM), usual class: cytotoxic; 400,000 compounds, 0.49% hits; AID 651635; further: nearly all actives have a fitted effect of over 40% in size
TGFb SMAD3 inh: TGF-b pathway inhibition; Potency, µM (doses to about 46.1 µM), inactives show at the highest dose activity, negative = inhibition, usual class: inhibitors; HepG2 CAGA-GFP TGF-b/SMAD3 reporter, GFP fluorescence, 18 h; TGF-beta stimulated, 500 pg/mL final; 410,000 compounds, 1.2% hits; further: on the % scale 0 is the no-effect control and ±100 the full control effect; nearly all actives have a fitted effect of over 65% in size
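Per well, imaged GFP fluorescence of HEPG2 CAGA-GFP cells gives the signal; cells get compound, then TGF-beta (500 pg/mL final), 18 h at 37 degrees C; %Activity versus -TGF-beta and +DMSO controls.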
ATXN2 expr inh: ATXN2 expression inhibition; 360,000 compounds, 0.72% hits; AID 1745845; HEK-293 ATXN2-luciferase reporter, luminescence, 24 h; Potency, µM (highest dose often 57 µM), inactives show at the highest dose activity change, negative = inhibition, hits mostly inhibitors; further: on the % scale 0 is the no-effect control and ±100 the full control effect; nearly all actives have a fitted effect of over 55% in size
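ATXN2-luciferase reporter cells (luciferase flanked by upstream and downstream ATXN2 gene portions) were treated 24 h at 37 °C with compounds at up to 57 uM. SteadyGlo luminescence gave expression; GF-AFC fluorescence gave viability.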
Starred values were filed as active, the others as inactive; i = inactive; ? = inconclusive; nt = not tested or not shown. The call rests on the fitted dose curve; in most records, active means well fitted curve in the direction sought with a large enough effect; inconclusive means small, poorly fitted or top-dose-only effect, or another doubt; inactive means no such curve, though single readings can be large; an effect the other way counts as inactive or inconclusive. Potency means the concentration at half of the fitted maximal effect.

SMILES | KB-3-1 tox | KB-V1 MDR tox | HepG2 viability | ATXN viability | TGFb SMAD3 inh | ATXN2 expr inh
O=C(C[C@@H]1C/C=C/CC[C@H](Cc2ccc(F)cc2)C(=O)OC[C@@H](Cc2ccccc2)NC1=O)N[C@H](CO)Cc1ccccc1 | ? | i | -104% | 13µM* | ? | 11µM*
COc1ccc(OC)c(CNC(=O)c2cc3c(-c4ccc(OC)c(OC)c4)nn(C)c3s2)c1 | i | ? | -8% | ? | 32% | 0%
Cc1[nH]n(-c2ccccc2)c(=O)c1N=Nc1ccccc1C(=O)O | i | i | -9% | ? | -5% | nt
NC(=S)NN=C1c2cc(OCCN3CCOCC3)ccc2-c2ccc(OCCN3CCOCC3)cc21 | 23µM* | ? | -60% | nt | ? | 7.9µM*
COc1ccc(C(=O)N2CCN(S(=O)(=O)c3ccc(Cl)cc3)CC2)cc1OC | i | 15µM* | 0% | i | 0% | -5%
NC(=O)C1CCN(C(=O)N2c3ccccc3Sc3ccccc32)CC1 | i | i | -41% | i | -17% | -10%
CCc1ccc2oc(C(=O)N3CCN(c4ccc(OC)cc4)CC3)cc(=O)c2c1 | i | i | 0% | i | 5% | -24%
CCCOc1ccc(/C=N/NC(=O)CN(c2ccc(OCC)cc2)S(C)(=O)=O)cc1 | i | i | -30% | i | ? | 0%
COc1ccc(S(=O)(=O)Nc2cccc3ccc(O)cc23)cc1 | 15µM* | ? | 4% | ? | ? | ?
COc1cc2c(cc1OC)C(c1ccccc1)N(C(=O)CCl)CC2 (stereo not drawn) | 4.1µM* | 9.2µM* | 0% | nt | -20% | 28µM*
O=[N+]([O-])c1ccc(Sc2ccncn2)c([N+](=O)[O-])c1 | 12µM* | ? | 10µM* | nt | 11µM* | nt
COc1cc(-c2nnc(SCC(=O)N3CCCc4ccccc43)o2)cc(OC)c1OC | i | 2.6µM* | -22% | ? | 2% | -8%
COC(=O)c1scc(C#N)c1N/N=C(\C#N)S(=O)(=O)c1ccc(Cl)cc1 | ? | 8.2µM* | -58% | ? | -24% | ?
Cc1cc(C(C)(C)CC(C)(C)C)ccc1OCCOCC[N+](C)(C)Cc1ccccc1 | ? | i | 20µM* | ? | ? | ?
CCOC(=O)c1c(C)[nH]c(C2=NNC(=Nc3ccccc3OC)SC2)c1C | 18µM* | ? | 0% | ? | -12% | 41%
COc1ccc(CNC(=O)CSc2ncc3c(n2)-c2ccc(Cl)cc2N(Cc2ccc(F)cc2)S3(=O)=O)cc1OC | i | i | -22% | i | -10% | -13%
Cc1ccccc1NS(=O)(=O)c1ccc2[nH]cc(C(=O)NC(C)c3ccccc3)c(=O)c2c1 (stereo not drawn) | nt | nt | -66% | nt | ? | nt
FC(F)(F)c1cc(CCN2CCNC[C@@H]2CC2CCCCC2)cc(C(F)(F)F)c1 | i | i | -100% | nt | ? | 22µM*
CCOC(=O)c1c(C)[nH]c(CCC(=O)NCc2cc(OC)c(OC)c(OC)c2)c1C | nt | nt | -15% | nt | 0% | nt
COc1ccc(NC(=S)NC(NC(=O)c2cccc(C)c2)C(Cl)(Cl)Cl)c([N+](=O)[O-])c1 (stereo not drawn) | ? | i | -37% | i | -13% | 24%
Cc1ccc(C(=O)CSc2nc(C)cc(SCc3nnc(-c4ccccc4)o3)n2)cc1 | i | i | -6% | i | -4% | 1%
Cc1ccc(N(C(=O)Cc2c[nH]c3ccccc23)C(C(=O)NC2CCCCC2)c2ccco2)cc1 (stereo not drawn) | ? | 16µM* | -41% | ? | ? | ?
CC1C(O)=C(c2ccccc2)P(=O)(Cc2ccccc2)C1C (stereo not drawn) | i | i | nt | i | nt | 12%
CC(=O)Nc1nonc1-c1nnc(SCc2ccc(F)cc2)n1C | i | i | -6% | i | 3% | 10%
Cc1cc(N2C(=O)C(O)=C(C(=O)c3ccc(C)o3)C2c2cccs2)no1 (stereo not drawn) | ? | 5.2µM* | -14% | i | -20% | -12%
SMILES | KB-3-1 tox | KB-V1 MDR tox | HepG2 viability | ATXN viability | TGFb SMAD3 inh | ATXN2 expr inh
CCOC(=O)CSc1nc2ccccc2c(=O)n1CCN1CCOCC1 | i | 13µM* | 6% | i | -3% | 6%
COc1cc(CN2CCC3(CCC(CNC(=O)c4cc(C)nn4C)O3)CC2)ccc1F (stereo not drawn) | nt | nt | nt | i | nt | nt
Cc1cccc(C)c1NC(=O)C1(C)CN(S(C)(=O)=O)CC(=O)N1C1CC1 (stereo not drawn) | i | i | nt | nt | nt | nt
O=C(Nc1ncc(Cc2ccccc2Cl)s1)c1ccc(-c2cccc([N+](=O)[O-])c2)o1 | i | i | -2% | i | -9% | nt
COc1cc(NC(=O)c2ccnc(N)c2)cc(C(=O)Nc2cccc(C(F)(F)F)c2)c1 | i | ? | 1% | i | 3% | -11%
COc1ccc2oc(=O)c(C(=O)NCCc3c(C)[nH]c4c(C)cccc34)cc2c1 | i | ? | -5% | i | 2% | 1%
CC1Sc2n(c3ccccc3[n+]2C)N=C1c1ccccc1 (stereo not drawn) | 7.3µM* | i | -5% | i | -14% | -21%
C(=N\Nc1nc2ccccc2[nH]1)/c1ccc2ncccc2c1 | 1µM* | ? | -74% | i | ? | ?
Cc1ccc(-c2nc(S(=O)(=O)c3ccc(F)cc3)c(N3CCN(c4ccccc4)CC3)o2)cc1 | i | i | -10% | i | 3% | -3%
COc1ccc(NC(=O)C2CCC(CNS(=O)(=O)c3ccc(Br)s3)CC2)c(OC)c1 (stereo not drawn) | i | ? | -17% | i | ? | -6%
O=C1c2ccccc2C2=Nc3ccccc3SC(c3cccc(F)c3)C12 (stereo not drawn) | 21µM* | 16µM* | -36% | ? | ? | ?
Cc1cc(C(C)Nc2ccccc2)c2nc(N3CCOCC3)cc(=O)n2c1 (stereo not drawn) | nt | nt | nt | nt | nt | 4%
O=C(C1CCCN(c2ncnc3c2nc2n3CCCCC2)C1)N1CCN(c2ccc(Cl)cc2)CC1 (stereo not drawn) | 16µM* | i | -2% | ? | ? | ?
O=C(Nc1cc2c(cc1Br)OCCCO2)c1ccccc1 | i | 21µM* | 12% | i | 8% | 43%
CCn1c(-c2ccccc2F)nc2cc(NC(C)=O)cc(C(=O)N3CCCC3c3nccs3)c21 (stereo not drawn) | nt | nt | nt | i | nt | nt
Cc1nnsc1C(=O)Oc1ccc(Cl)cc1 | i | i | 4% | i | 4% | 0%
